Measurements from PubChem BioAssay.
Values without a mark were called inactive. For some assays here: Measured potencies and affinities stand elsewhere. The source made the active and inactive calls. Unless noted, how the calls were made is not given here.

Experiments:
[1] = antimalarial activity against Dd2 strain (AID 2302;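 active means growth inhibition above 50% at the single 2 µM test dose, taken to imply half-maximal potency below 2 µM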;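 further: 0% = DMSO untreated growth and 100% = chloroquine plus artemisinin killed control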); conditions: P. falciparum Dd2 in RBCs, LDH growth readout, 72 h; at 2 µM; stronger effect = higher value
[2] = HepG2 cytotoxicity, primary screen, cytotoxicity control for P. falciparum antimalarial project, cell-based, ATP luminescence (AID 2303;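 active means inhibition above 50%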;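 further: 0% = DMSO wells and 100% = digitonin-killed cells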); conditions: HepG2 viability, 24-48 h, at 10 µM, stronger effect = higher value
[3] = biological target: L-lactate dehydrogenase (Plasmodium falciparum (isolate CDC / Honduras)) (UniProt Q27743); test: PfLDH activity inhibition – cell lysate, 3D7 strain, counter-screen for P. falciparum growth inhibition project (AID 2304);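 further: 0% = vehicle and 100% = reference inhibitor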; conditions: P. falciparum 3D7 crude extract, LDH APAD/NBT absorbance; at 2 µM; stronger effect = higher value
Chain of L-lactate dehydrogenase (Plasmodium falciparum (isolate CDC / Honduras)) (Q27743 whole entry, looked up): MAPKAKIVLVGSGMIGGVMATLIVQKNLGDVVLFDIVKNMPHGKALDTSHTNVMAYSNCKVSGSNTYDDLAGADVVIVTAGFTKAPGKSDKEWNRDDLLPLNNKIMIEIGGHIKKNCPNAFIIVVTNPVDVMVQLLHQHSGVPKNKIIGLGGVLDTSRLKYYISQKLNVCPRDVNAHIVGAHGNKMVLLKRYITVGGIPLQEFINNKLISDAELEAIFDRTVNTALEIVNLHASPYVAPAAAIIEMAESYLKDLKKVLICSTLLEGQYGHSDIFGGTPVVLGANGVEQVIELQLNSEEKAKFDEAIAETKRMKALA

[4] = inhibition of 3D7 malaria parasite growth – strain 3D7 (AID 2306);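 further: 0% = DMSO wells and 100% = chloroquine plus artemisinin control wells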; conditions: P. falciparum 3D7 erythrocytic growth, LDH absorbance, 72 h; at 2 µM; stronger effect = higher value
[5] = biological target: Calcium-dependent protein kinase 1 (Plasmodium falciparum (isolate 3D7)) (UniProt P62344); test: PfCDPK1 kinase inhibitors, biochemical, TCAMS library (AID 1159585; cut-off not given, nearly all actives have IC50 up to about 0.98 µM;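 further: inhibitors leave more ATP so luminescence rises with inhibition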); conditions: recombinant PfCDPK1, Kinase-Glo ATP depletion luminescence
Chain of Calcium-dependent protein kinase 1 (Plasmodium falciparum (isolate 3D7)) (P62344 whole entry, looked up): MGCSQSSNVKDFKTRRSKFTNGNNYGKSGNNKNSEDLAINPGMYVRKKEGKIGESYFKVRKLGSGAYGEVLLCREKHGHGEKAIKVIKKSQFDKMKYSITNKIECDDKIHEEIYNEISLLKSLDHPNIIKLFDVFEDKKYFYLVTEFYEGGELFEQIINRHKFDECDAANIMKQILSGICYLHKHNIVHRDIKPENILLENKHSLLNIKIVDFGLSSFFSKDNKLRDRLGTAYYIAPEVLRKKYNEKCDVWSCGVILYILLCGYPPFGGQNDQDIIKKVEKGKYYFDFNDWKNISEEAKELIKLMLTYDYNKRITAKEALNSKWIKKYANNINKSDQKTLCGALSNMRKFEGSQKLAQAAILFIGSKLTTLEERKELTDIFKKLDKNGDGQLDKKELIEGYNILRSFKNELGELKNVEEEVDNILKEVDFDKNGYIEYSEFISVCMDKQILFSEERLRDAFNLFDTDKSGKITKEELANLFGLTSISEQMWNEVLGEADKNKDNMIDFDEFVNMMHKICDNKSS

[6] = biological target: Plasmodium falciparum protein kinase 6 (PK6, PF3D7_1337100) (UniProt Q8IDW1); test: PfPK6 kinase inhibitors, biochemical, TCAMS library (AID 1159586); conditions: recombinant PfPK6, Kinase-Glo ATP depletion luminescence
Chain of Plasmodium falciparum protein kinase 6 (PK6, PF3D7_1337100) (Q8IDW1 1-305): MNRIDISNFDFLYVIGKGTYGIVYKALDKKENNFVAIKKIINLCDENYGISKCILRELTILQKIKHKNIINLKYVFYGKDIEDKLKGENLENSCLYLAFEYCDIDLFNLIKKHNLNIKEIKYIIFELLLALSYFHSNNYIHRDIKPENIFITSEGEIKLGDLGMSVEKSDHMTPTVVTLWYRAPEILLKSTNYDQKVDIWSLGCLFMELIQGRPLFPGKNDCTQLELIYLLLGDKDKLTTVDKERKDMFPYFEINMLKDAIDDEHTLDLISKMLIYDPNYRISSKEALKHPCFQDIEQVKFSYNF

[7] = biological target: Protein kinase 7 (PK7), Plasmodium falciparum 3D7 (PF3D7_0213400) (UniProt Q7YTF7); test: inhibition of Plasmodium PK7 catalytic activity – biochemical, TCAMS antimalarial set, Kinase-Glo luminescence (AID 1159587); conditions: recombinant PfPK7, Kinase-Glo ATP depletion luminescence
Chain of Protein kinase 7 (PK7), Plasmodium falciparum 3D7 (PF3D7_0213400) (Q7YTF7 1-343): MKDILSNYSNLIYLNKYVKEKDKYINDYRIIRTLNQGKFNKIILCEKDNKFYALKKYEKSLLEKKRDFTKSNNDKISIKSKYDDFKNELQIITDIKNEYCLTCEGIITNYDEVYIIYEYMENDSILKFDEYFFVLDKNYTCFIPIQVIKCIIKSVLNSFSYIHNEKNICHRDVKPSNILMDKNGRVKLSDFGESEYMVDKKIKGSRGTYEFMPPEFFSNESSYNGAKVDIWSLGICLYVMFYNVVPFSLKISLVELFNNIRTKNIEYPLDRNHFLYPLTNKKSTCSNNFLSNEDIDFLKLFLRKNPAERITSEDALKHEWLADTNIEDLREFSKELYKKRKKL

[8] = biological target: Calcium-dependent protein kinase 4 (Plasmodium falciparum (isolate 3D7)) (UniProt Q8IBS5); test: PfCDPK4 kinase inhibitors, biochemical, TCAMS library (AID 1159588; cut-off not given, nearly all actives have IC50 up to about 0.91 µM); conditions: recombinant PfCDPK4, Kinase-Glo ATP depletion luminescence
Chain of Calcium-dependent protein kinase 4 (Plasmodium falciparum (isolate 3D7)) (Q8IBS5 whole entry, looked up): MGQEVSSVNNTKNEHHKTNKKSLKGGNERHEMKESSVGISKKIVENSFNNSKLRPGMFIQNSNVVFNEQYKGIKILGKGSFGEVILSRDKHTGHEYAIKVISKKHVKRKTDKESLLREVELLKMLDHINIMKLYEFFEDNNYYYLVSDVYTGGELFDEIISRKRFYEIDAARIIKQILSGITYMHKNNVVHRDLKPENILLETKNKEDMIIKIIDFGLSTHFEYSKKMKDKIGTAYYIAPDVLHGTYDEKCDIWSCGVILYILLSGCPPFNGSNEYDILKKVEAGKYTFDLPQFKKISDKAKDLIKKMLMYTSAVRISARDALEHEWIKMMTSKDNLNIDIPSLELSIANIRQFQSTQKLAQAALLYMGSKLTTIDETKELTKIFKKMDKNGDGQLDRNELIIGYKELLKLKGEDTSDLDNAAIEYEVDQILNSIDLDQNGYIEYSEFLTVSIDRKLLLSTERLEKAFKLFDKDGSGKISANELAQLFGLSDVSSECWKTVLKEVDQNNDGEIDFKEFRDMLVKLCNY

| Compound | growth inhibition [1] | inhibition [2] | inhibition [3] [%] | growth inhibition [4] | outcome [5] | outcome [6] | outcome [7] | outcome [8] |
| --- | --- | --- | --- | --- | --- | --- | --- | --- |
| Cn1nc(-c2ccc(NC(=O)Nc3cc(C(F)(F)F)ccc3F)cc2)c2cnc(NCCc3cnc[nH]3)nc21 | 56% (active) | 15% | -3 | 99% (active) | inactive | inactive | inactive | inactive |
| CCCCC(=O)Nc1cc(=O)[nH]c2nc(-c3ccc(Cl)cc3)nn12 | 77% (active) | 1% | 0 | 89% (active) | inactive | inactive | inactive | inactive |
| Cc1cc(N[C@@H](Cc2ccccc2)C(=O)NC2CCCC2)nc(NCc2ccccc2C)n1 | 20% | 2% | 3 | 91% (active) | inactive | inactive | inactive | inactive |
| O=S(=O)(Nc1ccc(CCN2CCC(N3CCCCC3)CC2)cc1)c1cccc(C(F)(F)F)c1 | 15% | 20% | -3 | 101% (active) | inactive | inactive | inactive | inactive |
| C=CCNC(=O)CCCN=C(N)N | 12% | -9% | -1 | 98% (active) | inactive | inactive | inactive | inactive |
| COc1cc(CCCOc2c(N)nc(N)nc2N)cc(OC)c1OC | 0% | 8% | 2 | 88% (active) | inactive | inactive | inactive | inactive |
| CC1(C)CC(NCCCCCCCOc2ccc(OCc3ccccc3)cc2)CC(C)(C)N1 | 73% (active) | 99% (active) | 0 | 100% (active) | inactive | inactive | inactive | inactive |
| N#Cc1ccc(NC2(C(=O)N3CCN(c4cccc(Cl)c4)CC3)CC2)c2ccccc12 | 66% (active) | -5% | 0 | 94% (active) | inactive | inactive | inactive | inactive |
| CCC(CO)NCC(O)Cn1c2ccc(Br)cc2c2cc(Br)ccc21 (stereo not given) | 87% (active) | 18% | -6 | 100% (active) | inactive | inactive | inactive | inactive |
| CS(=O)(=O)c1ccc(CCNCc2ccc(-c3ccc(CN(C(=O)c4ccco4)C4CCN(Cc5ccccc5)CC4)cc3)nc2)cc1 | 38% | 13% | -1 | 85% (active) | inactive | inactive | inactive | inactive |
